In PubChem BioAssay AID488969 (Vanderbilt High Throughput Screening Facility, 2010):
Whole data set: some 110,000 compounds, median “z-score” near -0.1, cut for the highest 2% near 2. The sample as a whole holds a higher share of the highest values than the screen did. Calls of active or inactive are those of the source.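 Rule for the calls: active = z-score in the third read window above 3 or below -3; inactive = the rest.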

Biological target: Metabotropic glutamate receptor 8 (Rattus norvegicus) (UniProt P70579)
Experiment: rat mGluR8 modulators via GIRK flux, primary screen, cell-based, thallium flux, HTS (AID 488969)
Conditions: HEK293 rat mGluR8, GIRK (G protein-gated inwardly rectifying potassium channel) thallium flux, FluoZin2; at 10 µM; stronger effect = higher value; submaximal glutamate (EC20) added with thallium

Metabotropic glutamate receptor 8 (Rattus norvegicus), sequence (P70579 whole entry, looked up): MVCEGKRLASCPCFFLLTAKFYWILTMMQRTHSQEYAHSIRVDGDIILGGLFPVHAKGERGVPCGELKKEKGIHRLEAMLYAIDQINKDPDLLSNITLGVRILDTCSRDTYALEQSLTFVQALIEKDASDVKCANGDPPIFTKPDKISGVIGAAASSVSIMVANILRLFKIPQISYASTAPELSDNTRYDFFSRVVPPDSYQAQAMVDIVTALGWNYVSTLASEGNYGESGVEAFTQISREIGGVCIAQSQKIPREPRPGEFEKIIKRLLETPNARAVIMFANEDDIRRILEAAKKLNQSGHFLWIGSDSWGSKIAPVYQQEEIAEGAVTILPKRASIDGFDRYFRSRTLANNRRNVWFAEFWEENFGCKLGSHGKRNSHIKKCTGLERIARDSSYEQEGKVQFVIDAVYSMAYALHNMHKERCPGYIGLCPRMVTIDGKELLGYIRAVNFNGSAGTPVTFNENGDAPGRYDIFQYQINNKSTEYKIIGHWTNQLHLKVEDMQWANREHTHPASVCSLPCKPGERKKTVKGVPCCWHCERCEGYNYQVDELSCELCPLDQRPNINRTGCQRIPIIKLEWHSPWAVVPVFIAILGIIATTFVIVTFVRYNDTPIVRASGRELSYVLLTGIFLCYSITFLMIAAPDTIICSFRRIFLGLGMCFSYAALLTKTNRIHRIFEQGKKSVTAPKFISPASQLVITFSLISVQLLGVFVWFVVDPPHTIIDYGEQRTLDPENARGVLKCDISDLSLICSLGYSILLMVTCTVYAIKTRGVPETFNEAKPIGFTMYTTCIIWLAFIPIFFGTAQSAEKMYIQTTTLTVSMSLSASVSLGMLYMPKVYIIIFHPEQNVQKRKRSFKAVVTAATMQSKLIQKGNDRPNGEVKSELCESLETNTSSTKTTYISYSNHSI

| Compound | z-score |
| --- | --- |
| Cc1ccc(/C=N/n2c(-c3ccco3)n[nH]c2=S)s1 | 0.259 |
| O=S(=O)(Cc1ccccc1Cl)Nc1ccccn1 | 1.91 |
| O=C(CCS(=O)(=O)c1ccc(Br)cc1)Nc1cc(F)ccc1F | -0.0256 |
| CCNC(=S)NNC(=O)c1cccc(Br)c1 | 0.0953 |
| Cc1cccc(C)c1Nc1c(-c2ccsc2)nc2ncccn12 | -0.464 |
| NS(=O)(=O)c1ccc(CCNC(=O)C2CCN(S(=O)(=O)c3cnc[nH]3)CC2)cc1 | -0.00955 |
| O=C(NC1(C(F)(F)F)NC(=O)N(Cc2cccnc2)C1=O)c1ccccc1 (stereo not given) | 1.13 |
| CC1CCN(CCCNC(=O)c2cc3c(=O)n(C)c4ccccc4c3n2C)CC1 | 2.7 |
| CS(=O)(=O)c1ccc(Sc2nc3ccccc3[nH]2)c([N+](=O)[O-])c1 | -0.102 |
| COc1ccc(CC(=O)NCc2ccc3c(c2)OCO3)cc1 | -0.347 |
| CC(=O)Nc1ccc(Oc2cc(C#N)c(C#N)cc2N2CCCCCC2)cc1 | 1.3 |
| COC(=O)c1ccc(C(C(=O)NCc2ccccc2)N(Cc2ccco2)C(=O)c2cnccn2)cc1 (stereo not given) | 0.053 |
| CCOC(=O)C1=C(CSc2nc(-c3ccccc3)ccc2C#N)OC(N)=C(C#N)C1c1ccccc1 (stereo not given) | 2.03 |
| CCOCCN1CCN(c2c(CC)c(C)nc3cc(-c4cc(OC)cc(OC)c4)nn23)CC1 | -0.938 |
| Nc1ccc(C(=O)Nc2nc3ccccc3s2)cc1 | -0.363 |
| COc1ccc(S(=O)(=O)N(C)CC(=O)NCc2ccco2)cc1 | -0.29 |
| CCOC(=O)Nc1cccc(NC(=O)c2cc(OC)cc(OC)c2)c1 | -0.454 |
| O=C(NCc1cccs1)c1cnn2cccnc12 | 0.267 |
| Cc1ccc(-c2nn(C)c(=O)c3ccccc23)cc1CNS(C)(=O)=O | -0.0971 |
| C=CCNC(=O)c1ccc(-c2nc(-c3ccccc3)cs2)cc1 | 0.133 |
| COc1cc(S(=O)(=O)N(Cc2ccccc2)Cc2ccccn2)ccc1-n1cnnn1 | -0.0596 |
| Cc1cccc(OCC(=O)Nc2sc3c(c2C#N)CCC3)c1 | -0.312 |
| CC1CCCCC1NC(=O)COC(=O)c1ccc2c(c1Cl)C(=O)c1ccccc1C2=O (stereo not given) | -0.0566 |
| Cc1cc(S(=O)(=O)N2CCCC2)ccc1OCC(=O)N1CCOCC1 | 0.0243 |
| COc1ccc(NC(=O)CSc2nc3ncccc3[nH]2)cc1OC | -0.426 |
| C=C(C)CN=C1SC(C(=O)Nc2sc3c(c2C(=O)OC)CCC3)C(N)=C1C(N)=O (stereo not given) | 0.236 |
| CCCCC(=O)Nc1ccc(C(=O)NNC(=O)c2ccc(C)c(Br)c2)cc1 | -0.00519 |

| Compound | z-score |
| --- | --- |
| Cc1cccc(C)c1OCCCN1CCCC1 | 0.0506 |
| Cc1ccc([N+](=O)[O-])cc1NC(=S)NC(=O)CC(C)(C)C | 0.834 |
| FC(F)(F)C1=CC(c2ccccc2)=NCCN1 | -0.25 |
| CCOC(=O)Cc1csc(NC(=S)NC(=O)c2ccc(C)cc2)n1 | 8.13 (active) |
| Cc1cccc(C(=O)Nc2ccc(NC(=O)Cc3ccc(Cl)cc3)cc2)c1 | -0.0593 |
| Cc1cccc(-n2ncc3c(NCCCO)ncnc32)c1 | 0.607 |
| Cc1ccccc1C(=O)NNC(=O)C(=O)Nc1cccc(Cl)c1C | 6.02 (active) |
| CC(=O)Nc1c(OC(C)=O)ccc2c(C)cc(=O)oc12 | -0.24 |
| CC(C)CCn1c(O)c(N=Nc2ccccn2)c2ccccc21 | 1.19 |
| O=C(c1ccccc1)c1ccc(Oc2ncccn2)cc1 | -0.321 |
| C/C(CC(=O)Nc1cccc2c1CCCC2)=N\NC(=O)c1cccc2ccccc12 | -0.483 |
| O=C(CSc1nc2ccccc2[nH]1)N=Nc1c(O)[nH]c2ccccc12 | -0.572 |
| C=CCn1c(SCC(=O)c2[nH]c(C)c(C(=O)OCC)c2C)nc2scc(-c3ccc(OC)c(OC)c3)c2c1=O | -0.123 |
| CC(C)N(CCNC(=O)C1CCN(S(=O)(=O)N2CCOCC2)CC1)Cc1ccccc1 | 0.267 |
| Cc1nn(C)c(C)c1/C=C(\C#N)C(N)=O | -0.273 |
| O=C(NCC1CCCO1)C1CC1(c1ccccc1)c1ccccc1 (stereo not given) | 1.76 |
| CC(=O)OC1COC(n2ccc3cc([N+](=O)[O-])ccc32)C(OC(C)=O)C1OC(C)=O (stereo not given) | 0.0746 |
| Cc1ccc(C)c(Oc2ncnc(N)c2[N+](=O)[O-])c1 | 0.623 |
| CCOC(=O)c1c(-c2ccccc2)oc2ccc(O)c(CN3CCCC3)c12 | 1.41 |
| CC(=O)c1ccc(Cc2ncc(C(F)(F)F)cc2Cl)s1 | -0.823 |
| CCOC(=O)CN1NC2(CCC(C)CC2)NC1=S (stereo not given) | -0.408 |
| O=c1c2ccccc2[nH]c(=S)n1CCC1=CCCCC1 | 0.577 |
| Cc1ccc(OCC(O)Cn2c(=N)n(Cc3ccccc3)c3ccccc32)cc1 (stereo not given) | 4.01 (active) |
| COc1ccc(S(=O)(=O)n2nc(C)cc2C)c(C)c1C | -0.246 |
| Cc1ccc(S(=O)(=O)NCCCN(C)C)cc1 | 2.95 |
| CCc1nnc(NC(=O)C2COc3ccccc3O2)s1 (stereo not given) | 0.0066 |
| O=C(NC1CCCCCC1)c1cccc(N2CCCC2=O)c1 | -0.399 |

| Compound | z-score |
| --- | --- |
| O=C(c1ccc(CS(=O)(=O)c2ccccc2)o1)N1CCN(c2ncccn2)CC1 | -0.184 |
| CCOc1ccc(NC(=O)NC23CC4CC(CC(C4)C2)C3)cc1 | 4.76 (active) |
| CC(=O)Nc1ccc(S(=O)(=O)NCC(C)NS(=O)(=O)c2ccc(NC(C)=O)cc2)cc1 (stereo not given) | 0.018 |
| O=C(Nc1cccc(F)c1)NC1(C(=O)N2CCN3CCCC3C2)CCCCC1 (stereo not given) | 0.517 |
| Fc1ccc(C(c2nnnn2Cc2cccs2)N2CCN(C3CCCC3)CC2)cc1 (stereo not given) | 1.73 |
| Cc1cccc(NC(=O)c2cc(NC(=O)c3ccco3)ccc2Cl)n1 | -0.288 |
| COc1cccc(C(c2nnnn2CCc2ccccc2)N2CCN(c3ccccc3)CC2)c1OC (stereo not given) | -0.689 |
| O=C(Cc1ccc(Cl)cc1)Nc1ccc(N2CCN(C(=O)c3ccco3)CC2)c(Cl)c1 | 2.13 |
| CCN(CC)c1ccc2cc(-c3nnc(-c4ccc(Br)cc4)o3)c(=O)oc2c1 | -4 (active) |
| CCC(=O)Nc1ccc2c(c1)ncn2-c1ccccc1 | 0.261 |
| N=c1c2c3c(sc2ncn1Cc1ccccc1)CCCC3 | 0.187 |
| COc1ccc(OC)c(NC(=O)CSc2nc(C)cs2)c1 | 0.389 |
| O=c1c2c(n3nnnc3n1Cc1ccccc1)-c1ccccc1CC21CCCC1 | 0.0259 |
| O=C(CSCC(=O)N1CCCCC1)Nc1nc(-c2ccc(Cl)s2)cs1 | 2.68 |
| COc1ccc(NC(=S)N2CCC(N(C)CCN3CCOCC3)CC2)cc1Cl | -0.269 |
| Cc1ccc2c(c1)C(c1ccc(F)cc1)N(C(=O)C1CC1)CC(=O)N2 (stereo not given) | 2.06 |
| CC(C)N1CC(C(=O)Nc2ccc(Br)c(Cl)c2)CC1=O (stereo not given) | 0.0942 |
| C=CCn1c(CCNC(=O)c2cccs2)nnc1SCC(=O)c1ccc(Cl)cc1 | -0.334 |
| COc1cc(Nc2nc3ccccc3n3nnnc23)cc(OC)c1OC | -0.0435 |
| Cn1c(=O)[nH]c(=O)c2c1nc(NCCCn1ccnc1)n2Cc1ccc(F)cc1 | 0.613 |
| O=C(NCc1cccs1)c1nc2c(nnn2Cc2ccc(F)cc2)c(=O)[nH]1 | -1 |
| O=C(c1cc(-c2ccc(Cl)cc2Cl)on1)N1CCOCC1 | -0.321 |
| Cc1cc(C)nc(NS(=O)(=O)c2ccc(NC(=O)CCC3COc4ccccc4O3)cc2)n1 (stereo not given) | -0.4 |
| Cc1ccc(-c2cnc(NC(=O)CCC(=O)N3CCCCC3)n2C)cc1 | 4.3 (active) |
| CCOc1ccccc1Oc1c(C)oc2c(CN3CCN(CCO)CC3)c(O)ccc2c1=O | -0.395 |
| CCCCOC(=O)c1ccc(NC(=O)Nc2ccc(OC)c(OC)c2)cc1 | -0.113 |
